# The supplement of paper PMC9694430
# How the values were obtained:
# Assay in all cases: thermal shift delta Tm vs DMSO control; higher = stronger stabilization (binding)
# Settings in all cases: 12.5 µM; protein concentration 2 µM
# LOC_OS02G45750-cb003 = tested on: LOC_OS02G45750-cb003
# In short: (§1)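 The melting temperature shift given here is a triplicate mean, measured against protein that received only DMSO. Melting temperatures came from Boltzmann fits of differential scanning fluorimetry data on E. coli-expressed, purified rice kinase domain constructs. Each 19.5 μl well contained 2 μM kinase, 100 mM potassium phosphate pH 7.5, 150 mM NaCl, 10% glycerol, 5 × SYPRO Orange and compound in DMSO. Plates were scanned from 25°C to 95°C at 0.05°C/s.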
# LOC_OS02G54510-cb004 = tested on: LOC_OS02G54510-cb004
# In short: as §1
# LOC_OS03G04050-cb001 = tested on: LOC_OS03G04050-cb001
# In short: as §1
# LOC_OS03G12390-cb001 = tested on: LOC_OS03G12390-cb001
# In short: as §1
# LOC_OS03G27990-cb004 = tested on: LOC_OS03G27990-cb004
# In short: as §1
# LOC_OS03G50450-cb001 = tested on: LOC_OS03G50450-cb001
# In short: as §1
# LOC_OS03G50810-cb003 = tested on: LOC_OS03G50810-cb003
# In short: as §1
# LOC_OS04G35114-cb001 = tested on: LOC_OS04G35114-cb001
# In short: as §1
# LOC_OS04G38480-cb003 = tested on: T1, LOC_OS04G38480-cb003
# T1 sequence (whole entry): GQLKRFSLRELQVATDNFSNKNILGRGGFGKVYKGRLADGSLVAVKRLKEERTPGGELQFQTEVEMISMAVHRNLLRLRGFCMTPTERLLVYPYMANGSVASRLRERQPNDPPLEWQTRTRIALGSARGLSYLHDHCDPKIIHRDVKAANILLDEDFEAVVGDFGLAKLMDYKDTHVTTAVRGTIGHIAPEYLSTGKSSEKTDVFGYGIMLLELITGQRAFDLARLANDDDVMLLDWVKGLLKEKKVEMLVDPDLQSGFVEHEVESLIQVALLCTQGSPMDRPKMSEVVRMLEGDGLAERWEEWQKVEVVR
# In short: as §1
# LOC_OS04G41100-cb001 = tested on: T2, LOC_OS04G41100-cb001
# T2 sequence (whole entry): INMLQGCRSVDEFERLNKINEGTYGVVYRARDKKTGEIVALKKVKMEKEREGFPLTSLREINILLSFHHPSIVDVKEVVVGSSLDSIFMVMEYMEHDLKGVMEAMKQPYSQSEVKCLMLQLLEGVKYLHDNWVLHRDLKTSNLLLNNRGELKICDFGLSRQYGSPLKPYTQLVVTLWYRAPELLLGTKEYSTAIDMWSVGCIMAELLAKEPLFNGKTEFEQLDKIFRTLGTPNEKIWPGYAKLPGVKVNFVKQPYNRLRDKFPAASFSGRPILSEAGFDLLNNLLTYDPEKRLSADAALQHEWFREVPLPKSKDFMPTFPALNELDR
# In short: as §1
# LOC_OS04G57630-cb004 = tested on: LOC_OS04G57630-cb004
# In short: as §1
# LOC_OS05G07850-cb002 = tested on: LOC_OS05G07850-cb002
# In short: as §1
# LOC_OS05G16824-cb004 = tested on: LOC_OS05G16824-cb004
# In short: as §1
# LOC_OS05G28520-cb001 = tested on: LOC_OS05G28520-cb001
# In short: as §1
# LOC_OS05G30820-cb001 = tested on: LOC_OS05G30820-cb001
# In short: as §1
# LOC_OS05G43570-cb004 = tested on: LOC_OS05G43570-cb004
# In short: as §1
# LOC_OS06G16330-cb003 = tested on: LOC_OS06G16330-cb003
# Sequence of LOC_OS06G16330-cb003 (as listed by the source): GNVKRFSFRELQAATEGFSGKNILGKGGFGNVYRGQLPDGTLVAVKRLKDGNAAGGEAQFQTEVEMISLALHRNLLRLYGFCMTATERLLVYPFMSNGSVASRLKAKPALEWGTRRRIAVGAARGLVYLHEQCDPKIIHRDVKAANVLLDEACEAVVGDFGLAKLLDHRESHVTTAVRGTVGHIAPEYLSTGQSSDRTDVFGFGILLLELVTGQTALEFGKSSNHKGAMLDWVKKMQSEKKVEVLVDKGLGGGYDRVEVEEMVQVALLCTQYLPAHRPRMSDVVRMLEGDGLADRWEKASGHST
# In short: as §1
# LOC_OS06G22820-cb001 = tested on: T3, LOC_OS06G22820-cb001
# T3 sequence (whole entry): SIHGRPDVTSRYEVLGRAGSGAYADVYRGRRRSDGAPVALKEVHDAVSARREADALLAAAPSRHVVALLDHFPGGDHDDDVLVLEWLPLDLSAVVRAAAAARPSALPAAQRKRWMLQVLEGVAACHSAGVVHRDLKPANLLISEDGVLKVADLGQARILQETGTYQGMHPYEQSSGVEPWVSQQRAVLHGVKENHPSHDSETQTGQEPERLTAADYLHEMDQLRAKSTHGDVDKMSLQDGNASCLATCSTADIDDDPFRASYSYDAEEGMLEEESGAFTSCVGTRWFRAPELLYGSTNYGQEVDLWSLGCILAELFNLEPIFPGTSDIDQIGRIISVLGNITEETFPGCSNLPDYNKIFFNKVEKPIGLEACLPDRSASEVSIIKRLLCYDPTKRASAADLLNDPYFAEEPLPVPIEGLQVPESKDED
# In short: as §1
# LOC_OS07G06570-cb004 = tested on: LOC_OS07G06570-cb004
# In short: as §1
# LOC_OS07G07230-cb001 = tested on: LOC_OS07G07230-cb001
# In short: as §1
SMILES,thermal shift delta Tm (LOC_OS02G45750-cb003) [°C],thermal shift delta Tm (LOC_OS02G54510-cb004) [°C],thermal shift delta Tm (LOC_OS03G04050-cb001) [°C],thermal shift delta Tm (LOC_OS03G12390-cb001) [°C],thermal shift delta Tm (LOC_OS03G27990-cb004) [°C],thermal shift delta Tm (LOC_OS03G50450-cb001) [°C],thermal shift delta Tm (LOC_OS03G50810-cb003) [°C],thermal shift delta Tm (LOC_OS04G35114-cb001) [°C],thermal shift delta Tm (LOC_OS04G38480-cb003) [°C],thermal shift delta Tm (LOC_OS04G41100-cb001) [°C],thermal shift delta Tm (LOC_OS04G57630-cb004) [°C],thermal shift delta Tm (LOC_OS05G07850-cb002) [°C],thermal shift delta Tm (LOC_OS05G16824-cb004) [°C],thermal shift delta Tm (LOC_OS05G28520-cb001) [°C],thermal shift delta Tm (LOC_OS05G30820-cb001) [°C],thermal shift delta Tm (LOC_OS05G43570-cb004) [°C],thermal shift delta Tm (LOC_OS06G16330-cb003) [°C],thermal shift delta Tm (LOC_OS06G22820-cb001) [°C],thermal shift delta Tm (LOC_OS07G06570-cb004) [°C],thermal shift delta Tm (LOC_OS07G07230-cb001) [°C]
COc1cccc2cc(-c3nc([C@H]4CC[C@H](C(=O)O)CC4)n4ncnc(N)c34)[nH]c12,0.26,0.38,0.31,0.34,0.03,0.32,0.58,3.43,0.98,0.32,0.17,3.87,-4.58,0.34,0.73,0.5,-0.07,0.66,0.52,0.08
Nc1cccc(S(=O)(=O)N2CCCN(S(=O)(=O)c3ccc4c(c3)OCCO4)CC2)c1,0.54,0.12,0.38,0.13,0.13,0.24,0.28,0.8,1.86,0.33,-0.1,0.55,-0.03,0.74,0.46,0.1,-0.91,0.44,1.4,0.56
CO[C@H]1C[C@@H]2CC[C@@H](C)[C@@](O)(O2)C(=O)C(=O)N2CCCC[C@H]2C(=O)O[C@H]([C@H](C)C[C@@H]2CC[C@H](n3cnnn3)[C@H](OC)C2)CC(=O)[C@H](C)/C=C(\C)[C@@H](O)[C@@H](OC)C(=O)[C@H](C)C[C@H](C)/C=C/C=C/C=C/1C [Zotarolimus(ABT-578)],1.04,0.46,0.79,0.05,0.77,0.89,0.33,0.66,2.27,0.4,0.76,0.65,-0.34,0.87,0.57,1.17,-0.09,0.92,1.43,-0.08
COc1cc2nccc(Oc3ccc(NC(=O)c4cn(C(C)C)c(=O)n(-c5ccc(F)cc5)c4=O)cc3F)c2cc1OC,1.35,0.3,0.61,0.23,0.52,0.71,1.15,0.49,3.7,0.44,0.32,11.1,2.27,0.34,-0.01,0.27,8.48,0.89,1.78,0.22
C[S+]([O-])c1ccc(-c2nc(-c3ccc(F)cc3)c(-c3ccncc3)[nH]2)cc1 (stereo not given),1.21,0.81,1.08,0.78,0.58,0.08,0.32,1.35,1.26,1.23,0.89,1.83,-0.97,1.26,0.6,1.12,0.69,0.87,1.21,0.43
COc1cc2ncnc(Nc3ccc(F)c(Cl)c3)c2cc1NC(=O)/C=C/CN1CCCCC1,1.69,0.71,1.08,0.21,1.04,1.79,0.95,1.15,1.53,0.71,0.99,0.3,-1.53,1.09,0.67,1.72,0.01,1.31,1.37,0.21
